Data taken from PubChem BioAssay AID1945 (The Scripps Research Institute Molecular Screening Center, 2009).
Among all 1,600 compounds or so, about 65 (4%) were called active. These entries were drawn from the full list. Unmarked numbers belong to inactive results. Rule as the data show it: active = inhibition above about 37%; inactive = the rest.

Experiment: compounds displacing fluorescent DNA intercalator, artefact control for HCV NS3 helicase inhibitor project, biochemical, FID fluorescence, triplicate (AID 1945);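 also: 0% = vehicle and 100% = reference compound; higher means more displacement of ethidium bromide from the DNA hairpin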
Settings: DNA fluorescent intercalator displacement, at 7.9 µM, stronger effect = higher value

Row | SMILES | inhibition
1 | COC(=O)COc1ccc2c(c1C)O/C(=C\c1ccco1)C2=O | -11.8%
2 | COc1ccc(/C=C(\NC(=O)c2ccc(OCC(C)C)cc2)C(=O)OCc2ccco2)cc1 | -43.9%
3 | Cc1nn2c(c1-c1ccccc1)N=C(c1ccco1)CC2c1ccccc1 (stereo not given) | -5.96%
4 | Cc1ccc(C(=O)O)cc1-c1ccc(/C=C2\SC(=O)N(CC(=O)Nc3ccc4c(c3)OCO4)C2=O)o1 | 1%
5 | Cc1ccc(C2Nc3cccc4cccc(c34)N2)cc1 | 17.1%
6 | CCOC(=O)c1ccccc1N1C(=O)C2Sc3[nH]c(=O)sc3C(/C=C/c3ccccc3)C2C1=O (stereo not given) | -46.6%
7 | c1ccc(CSc2nnc(-c3ccco3)c(-c3ccco3)n2)cc1 | 32.8%
8 | O=C1NN(c2ccccc2)C(=O)/C1=C/c1ccc(-c2cccc(C(=O)O)c2)o1 | -0.74%
9 | COc1ccc(NC(=O)CSc2ccc(-c3ccco3)nn2)c(OC)c1 | 0.58%
10 | Cc1ccc(S(=O)(=O)NCCC(c2ccccc2)c2ccccc2)cc1C(=O)O | -24.5%
11 | COCCNC(=O)Nc1ccc2nc(-c3ccco3)c(-c3ccco3)nc2c1 | 18.2%
12 | Cc1ccc(C2=N/C(=C\c3ccc(OS(=O)(=O)c4ccc(C)cc4)cc3)C(=O)O2)cc1 | -12.6%
13 | COc1ccccc1N1CCN(C(=O)CCS(=O)(=O)c2ccc3c(c2)NC(=O)C(C)S3)CC1 (stereo not given) | -36.4%
14 | CC(Oc1ccccc1)C(=O)Nc1oc(-c2ccco2)c(-c2ccco2)c1C#N (stereo not given) | 13.9%
15 | COc1ccc(/C=C/C(=O)c2cc(Br)ccc(=O)c2O)cc1 | 16.2%
16 | N#C/C=C(/c1ccc(F)cc1)N1CCOCC1 | 14%
17 | CC(C)c1ccc(C2C(C(=O)c3ccco3)=C(O)C(=O)N2CC2CCCO2)cc1 (stereo not given) | -21.9%
18 | CS/C(=C\C(=O)c1ccco1)Nc1ccccc1Cl | -4.94%
19 | Clc1ccccc1CSc1nnc(-c2ccco2)c(-c2ccco2)n1 | 72.2% (active)
20 | Cc1ccc(-c2nn(-c3ccccc3)cc2/C=C2\SC(=S)N(CCCCCC(=O)O)C2=O)o1 | 9.08%
